# Laboratory results from PubChem BioAssay (NCI).
# The panel holds about 83,000 compounds, 20% with a hit somewhere; the sample as a whole holds those more often.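 Percent growth is the endpoint: 0 to 100 indicates growth inhibition (40 means 60% inhibition), 0 means no net growth, and negative values indicate cell death.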 Unmarked numbers belong to inactive results. Calls of active or inactive are those of the source. The calls were made as follows: active = growth percent below 10; inactive = the rest.
# How the values were obtained:
# Assay in all cases: NCI-60 one-dose screen, 48 h (100 = growth as untreated, 0 = no growth, -100 = all killed)
# Conditions in all cases: 10 µM unless noted
# [1] = test system: HCT-15 colon
# [2] = test system: HT29 colon
# [3] = test system: SNB-75 CNS
# [4] = test system: SNB-19 CNS
# [5] = test system: U251 CNS
# [6] = test system: PC-3 prostate
# [7] = test system: SK-MEL-5 melanoma
# [8] = test system: UACC-62 melanoma
# [9] = test system: LOX IMVI melanoma
# [10] = test system: SK-MEL-28 melanoma
# [11] = test system: SK-MEL-2 melanoma
# [12] = test system: EKVX NSCLC
# [13] = test system: SN12C renal
# [14] = test system: UO-31 renal
# [15] = test system: TK-10 renal
# [16] = test system: ACHN renal
# [17] = test system: CAKI-1 renal
# [18] = test system: A498 renal
# [19] = test system: CCRF-CEM leukemia
# [20] = test system: MOLT-4 leukemia
Compound,growth [1],growth [2],growth [3],growth [4],growth [5],growth [6],growth [7],growth [8],growth [9],growth [10],growth [11],growth [12],growth [13],growth [14],growth [15],growth [16],growth [17],growth [18],growth [19],growth [20]
c1cc2ccc1CNCCN1CCNCc3ccc(cc3)Oc3ccc(cc3)CNCCN(CCNCc3ccc(cc3)O2)CCNCc2ccc(cc2)Oc2ccc(cc2)CNCC1,95.4%,-74.7% (active),-73.1% (active),-91.2% (active),-99.7% (active),-85.5% (active),66.1%,-76% (active),-94.1% (active),14.7%,-94.5% (active),15.2%,-80.5% (active),85.3%,29.4%,84.4%,47.5%,48%,-17.4% (active),-45.4% (active)
C=CCCCCCCCCC(=O)OC(C)C,99.1%,98.6%,103%,105%,96.1%,99.7%,95.9%,105%,100%,104%,101%,101%,105%,88.9%,101%,107%,107%,91.4%,2.8% (active),95.2%
C[C@H]1[C@H](C)CC[C@]2(C(=O)O)CC[C@]3(C)C(=CC[C@@H]4[C@@]5(C)C/C(=C/c6ccco6)C(=O)C(C)(C)[C@@H]5CC[C@]43C)[C@H]12,-71.2% [100 µM] (active),-67.9% [100 µM] (active),-55.9% [100 µM] (active),-52.6% [100 µM] (active),-64.5% [100 µM] (active),-67.1% [100 µM] (active),-91.7% [100 µM] (active),-94.4% [100 µM] (active),-91.7% [100 µM] (active),-79.2% [100 µM] (active),-64% [100 µM] (active),-68.4% [100 µM] (active),-56% [100 µM] (active),-99.5% [100 µM] (active),-73.4% [100 µM] (active),-97.9% [100 µM] (active),-74.6% [100 µM] (active),-56.2% [100 µM] (active),-26.4% [100 µM] (active),-10.8% [100 µM] (active)
CCCc1cc2cc(-n3nc(C)c4c3CC(C)(C)CC4=O)cc(NC3CCSCC3)c2c(=O)[nH]1,41.4%,9.23% (active),102%,72%,72.3%,55.2%,70.4%,53.2%,54.8%,68.6%,71.6%,76.4%,39.8%,61%,43.4%,38.5%,68.8%,71.4%,100%,49.8%
O=S(=O)(NCc1ccccc1)c1ncnc2nc[nH]c12,108%,106%,91.4%,108%,86%,105%,99.7%,96.4%,99.1%,107%,118%,111%,108%,93.8%,115%,105%,104%,124%,83.1%,93.3%
COC(=O)c1c(C)[nH]c(/C=C2\N=C(c3ccc[nH]3)C=C2OC)c1C,0.837% (active),-13.8% (active),-23.3% (active),30.5%,-27.9% (active),9.06% (active),-99.7% (active),-62.8% (active),-56.8% (active),-27.8% (active),-72.8% (active),-31.8% (active),16.9%,-72.6% (active),0.549% (active),-69.1% (active),-25% (active),0.235% (active),15.2%,1.37% (active)
Brc1ccc(-c2nnc3c4[nH]ccc4ncn23)cc1,88.6%,94.9%,95.6%,95.5%,100%,90.6%,93.3%,72%,85.4%,114%,92.2%,77.5%,90.5%,58.6%,89.4%,78.7%,87.3%,70.6%,97.3%,77.2%
CC1(C)CC[C@]2(C(=O)O)CC[C@]3(C)[C@H](CC[C@@H]4[C@@]5(C)CCC(=O)C(C)(C)[C@@H]5CC[C@]43C)[C@H]2[C@H]1OC(=O)C(F)(F)F,-64% [100 µM] (active),-37.7% [100 µM] (active),-36.5% [100 µM] (active),-78.4% [100 µM] (active),-71.4% [100 µM] (active),-56.4% [100 µM] (active),-94.2% [100 µM] (active),-85.2% [100 µM] (active),-99.1% [100 µM] (active),-58.5% [100 µM] (active),-71.8% [100 µM] (active),-69.6% [100 µM] (active),-82.1% [100 µM] (active),-96.4% [100 µM] (active),-84.1% [100 µM] (active),-94.1% [100 µM] (active),-71.2% [100 µM] (active),-81.2% [100 µM] (active),-25% [100 µM] (active),-26.4% [100 µM] (active)
C=C(C)[C@@H]1CC[C@]2(C)[C@H](CC=C3[C@@H]4[C@@H](C)[C@H](C)CC[C@]4(C(N)=O)CC[C@]32C)[C@@]1(C)CCC#N,9.25% [100 µM] (active),-32.6% [100 µM] (active),-5.4% [100 µM] (active),16.2% [100 µM],-59.3% [100 µM] (active),12.2% [100 µM],-87.9% [100 µM] (active),-63.9% [100 µM] (active),-92.9% [100 µM] (active),-67.8% [100 µM] (active),-62.5% [100 µM] (active),11.8% [100 µM],-75.7% [100 µM] (active),-91.5% [100 µM] (active),-10.2% [100 µM] (active),-1.6% [100 µM] (active),6.4% [100 µM] (active),-33.6% [100 µM] (active),-7.62% [100 µM] (active),-1.01% [100 µM] (active)
Cn1cc(-c2nnc(-c3cn(C)c4ncc(Br)cc34)o2)c2ccccc21,53.3%,87.7%,65.8%,87.6%,94.3%,77.2%,80.1%,70.8%,92.3%,91.7%,99.1%,74.1%,88.2%,61.4%,114%,81.4%,45%,86.4%,102%,93.6%
Cc1ccc(S(=O)(=O)NCCCNc2nccc(-c3c(-c4cccc(F)c4)nc4occn34)n2)cc1,73.4%,27.8%,73.5%,90.7%,70.6%,44.3%,67.2%,58.6%,57.9%,95.9%,87.8%,78.7%,70.1%,43.6%,79.8%,80.9%,53.4%,57.5%,42.2%,27%
O=[N+]([O-])c1cc([N+](=O)[O-])c(C(F)(F)F)cc1NN=C(c1ccc(O)cc1)c1ccc(O)cc1,13.7%,91.6%,92.7%,-4.43% (active),26.2%,51.1%,-96.7% (active),60.6%,14%,94.8%,-80.3% (active),92.7%,79.7%,-79.4% (active),123%,12.8%,98%,103%,112%,107%
